Among all 2,100 compounds or so, about 650 (31%) were called active. Roughly 16% stayed inconclusive and do not appear here. The list shows a part of the results. Values without a mark were called inactive. Calls follow the shape of the dose curve; as a rule, active = well fitted inhibition curve with a large enough effect; inconclusive = small, poorly fitted or top-dose-only effect; inactive = flat fitted curve, though single readings scatter.
Assay: qHTS for inhibitors of Vif-A3G interactions: Cherry picks; also: nearly all actives have a fitted effect of over 80% in size; as to activity, negative = fluorescence increase: % of control where 0% means no effect
Conditions: HeLa A3G-eYFP + Vif (tagged APOBEC3G with the HIV-1 protein that degrades it), 24 h; Potency: eYFP fluorescence increase; series mostly up to 36.9 µM; activity, negative = fluorescence increase: at the top concentration
Outline: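 HeLa cells stably expressing A3G-eYFP and Vif, cultured overnight then exposed to compounds at several concentrations for 24 hours at 37 C, 5% CO2; cellular yellow fluorescence (488 nm ex, 500-530 nm em) imaged on Acumen, MG132 positive control.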
Potency is read from the fitted curve at half-maximal effect.

Row | SMILES | activity, negative = fluorescence increase | Potency
1 | CCc1ccc(C2=NN(S(C)(=O)=O)C(c3cccs3)C2)cc1 (stereo not drawn) | – | 25 µM (active)
2 | Cc1[nH]c2ccccc2c1/C=C/c1cc[n+](C)cc1 | – | 4.44 µM (active)
3 | CCOC(=O)C(=Cc1ccc(-n2cncn2)cc1)C(=O)OCC | -2.14% | –
4 | COc1ccc(-c2cc(NC=O)c3ncc(-c4ccc(C(C)=O)cc4)n3c2)cc1OC | 1.8% | –
5 | CCN(CC)c1ccc2cc(-c3nnc(-c4cccc(Cl)c4)o3)c(=O)oc2c1 | – | 1.3 µM (active)
6 | COC(=O)c1cccc(NS(=O)(=O)c2ccc(OC)cc2)c1C | -1.35% | –
7 | CCc1ccc2c(c1)NC(=O)C2(C)Cc1ccccc1Cl (stereo not drawn) | -1.62% | –
8 | N#Cc1ccc(-c2cccs2)nc1SCc1c(F)cccc1Cl | -17.2% [at 46.1 µM] | –
9 | COc1cc(C(=O)Nc2ccc3c(c2)nc(C)n3C)cc(OC)c1OC | -0.44% | –
10 | CN(/N=C/c1ccc(-c2ccc([N+](=O)[O-])cc2)o1)c1ccccc1 | – | 1.64 µM (active)
11 | O=C1/C(=C\c2cc([N+](=O)[O-])ccc2O)SC(=S)N1Cc1ccc(Cl)cc1 | – | 18.4 µM (active)
12 | Cc1sc2ncn(CC(=O)NCc3ccccc3)c(=O)c2c1C | -0.561% | –
13 | Cc1ccc2c(c1)Oc1ccc(NC(=O)CCl)cc1C(=O)N2 | 1.67% | –
14 | S=c1[nH]nc(-c2cccnc2)n1/N=C/C(Cl)=C\c1ccccc1 | -14.4% | –
15 | COC(=O)c1cc(Nc2nc3ccccc3nc2NS(=O)(=O)c2ccc(C)cc2)ccc1Cl | 7.34% [at 46.1 µM] | –
16 | Cc1ccc2nc(NS(=O)(=O)c3ccc(Cl)cc3)c(Nc3ccc(C(=O)O)cc3)nc2c1 | -6.95% [at 46.1 µM] | –
17 | Cn1nnnc1SCCNCc1cc(Br)ccc1OCc1ccccc1Cl | -23.9% [at 46.1 µM] | –
18 | COc1ccc(C2=NOC(C(=O)NCc3ccc(F)cc3)C2)cc1 (stereo not drawn) | -7.76% | –
19 | COc1cc(/C=C/c2ccnc3ccccc23)ccc1N(C)C | – | 20.6 µM (active)
20 | C(=C/c1nccc2c1[nH]c1ccccc12)/c1ccc2c(c1)OCO2 | -7.14% | –
21 | O=[N+]([O-])c1ccc(N/N=C/c2sc(N3CCOCC3)nc2-c2ccccc2)c(S(=O)(=O)Nc2ccccc2Cl)c1 | – | 11.6 µM (active)
22 | O=C(N/N=C/c1cccc2ccccc12)c1n[nH]c2c1CCCC2 | -9.91% | –
23 | CN1C(=O)/C(=C/c2ccccc2OCc2ccc(F)cc2)N(C)C1=S | – | 23.1 µM (active)
24 | Cc1cc(C(=O)N/N=C/c2ccc(C)o2)c2ccccc2n1 | -9.53% | –
25 | COc1cc2c3nnc(-c4ccc(F)cc4)c-3cn(Cc3ccc(C)cc3)c2cc1OC | – | 5.59 µM (active)
26 | O=C(/C=C/c1ccco1)NC(=S)Nc1ccc(N2CCCC2)cc1 | -9.35% | –

Row | SMILES | activity, negative = fluorescence increase | Potency
27 | Oc1cccc(Nc2nc(O)c(/C=C3\C=Nc4ccccc43)s2)c1 | – | 23.1 µM (active)
28 | COc1ccccc1/C=N/NC(=O)c1cc2c(OC)c(OC)ccc2[nH]1 | -4.72% | –
29 | Cc1c2ccccc2nc2c(F)c(NC(C)C)c(F)c(F)c12 | – | 10.3 µM (active)
30 | C[C@]1(O)CC(=O)C=C[C@H]1Nc1ccccc1 | 3.1% | –
31 | CN1/C(=C\C=C2/SC(=S)N(CC(=O)O)C2=O)C(C)(C)c2ccccc21 | – | 1.3 µM (active)
32 | Cc1cc2nc3s/c(=C/c4ccc(-c5ccccc5C(=O)O)o4)c(=O)n3c2cc1C | – | 20.6 µM (active)
33 | CCN(c1ccc(NC(=O)CCc2nc3sc4c(c3c(=O)[nH]2)CCCC4)cc1)C(C)C | -3.33% [at 46.1 µM] | –
34 | C/C(CC(=O)NCc1ccco1)=N\NC(=O)COc1ccc(Cl)cc1Cl | -8.79% | –
35 | CN(C)/C=N/C1=C(C#N)C(c2cccs2)c2ccc3ccccc3c2O1 (stereo not drawn) | -4.1% | –
36 | O=C1c2ccccc2-c2onc3c(N4CCN(C5CCCCC5)CC4)cc(NCCO)c1c23 | – | 4.61 µM (active)
37 | CCOC(=O)c1[nH]c(C)c(C(=O)Nc2cc(OC)ccc2OC)c1C | -9.64% | –
38 | CC(=O)Nc1cc(-c2ccccc2CN(C)C)cn2c(-c3ccc(C(C)=O)cc3)cnc12 | -11.7% | –
39 | COc1ccc(NC(=O)c2oc3ccc(S(=O)(=O)N4CCOCC4)cc3c2C)cc1 | -0.471% | –
40 | COc1ccc(-c2nc3cnccn3c2NC2CCCCC2)cc1-c1cccc(Cl)c1 | -13.1% [at 46.1 µM] | –
41 | CC(CC(=O)Nc1ccc2c(c1)c(=O)n(C)n2Cc1ccc(F)cc1)c1ccccc1 (stereo not drawn) | -4.1% | –
42 | COc1ccc(/C=N\NC(=O)c2cc3c(ccc4ccccc43)o2)cc1O | -0.0912% | –
43 | O=C(N/N=C/C=C/c1ccco1)c1ccncc1 | 7.78% [at 46.1 µM] | –
44 | CCOC(=O)c1c(C)nc2sc(C(=O)Nc3ccc(OC)cc3)c(N)c2c1-c1ccc(OC)cc1 | 4.85% | –
45 | O=c1[nH]c(/C=C/c2cccc3ccccc23)nc2ccccc12 | – | 18.4 µM (active)
46 | Nc1c(C(=O)c2ccccc2)sc2nsc(SCCN3CCCC3)c12 | – | 19.8 µM (active)
47 | COc1ccc(N2C(=O)NC3CC2(C)Oc2ccccc23)cc1OC (stereo not drawn) | -7.13% | –
48 | NC(=O)c1cccc(-c2ccnc3c2CC(C(=O)NCc2ccco2)O3)c1 (stereo not drawn) | -1.78% | –
49 | CC(=O)Nc1ccc(-c2ccnc3c2CC(C(=O)NCc2ccccc2)O3)cc1 (stereo not drawn) | -8.78% | –
50 | Cc1ccc(/C=C2/NC(=O)N(Cc3ccccc3)C2=O)s1 | – | 23.1 µM (active)
51 | O=C(CSc1ccccc1)Nc1nc2ccccc2[nH]1 | -8.99% | –
52 | CN(C)c1ccc(C=C2SC(=S)NC2=O)cc1 | – | 11.2 µM (active)

Row | SMILES | activity, negative = fluorescence increase | Potency
53 | COc1ccc(NC(=O)c2cc(-c3ccccc3OC)on2)cc1 | 0.515% | –
54 | CCCCN(C)CC(O)Cn1cc(/C=C/C(=O)c2cccs2)c2ccccc21 (stereo not drawn) | – | 20.6 µM (active)
55 | COc1cccc2nccc(/C=C/c3ccc(N(C)C)cc3)c12 | – | 20.6 µM (active)
56 | CCCNC(=O)c1ccccc1NC(=O)c1ccc2c(c1)NC(=O)C(C)S2 (stereo not drawn) | -10.8% | –
57 | CCOC(=O)c1c(-c2ccc(C)cc2)csc1NC(=O)/C(C#N)=C/c1ccc(O)c(OC)c1 | -17.2% | –
58 | COc1ccccc1N1CCN(C(=O)c2ccc3ncsc3c2)CC1 | -5.63% | –
59 | CCOc1ccc(C2CC(c3c(O)c4ccccc4oc3=O)=NN2c2ccccc2)cc1OC (stereo not drawn) | – | 14.6 µM (active)
60 | COc1ccc2[nH]c3c(c2c1)CCNC3c1ccc([N+](=O)[O-])o1 (stereo not drawn) | – | 18.4 µM (active)
61 | CCOc1ccccc1Nc1nnc(-c2cc3cc(Cl)ccc3oc2=O)s1 | -23.4% [at 46.1 µM] | –
62 | COc1cc(C(=O)N2CC(=O)Nc3ccccc32)cc(OC)c1OC | -5.08% | –
63 | CCS(=O)(=O)Nc1cccc(C2=NN(C(=O)c3ccco3)C(c3ccco3)C2)c1 (stereo not drawn) | -1.87% | –
64 | CC#Cc1cc2c(cc1O)CCC1C2CCC2(C)C(O)CCC12 (stereo not drawn) | -0.688% | –
65 | Cc1ccc(-c2cc(C(=O)N/N=C/C(Br)=C/c3ccccc3)n[nH]2)o1 | -8.76% | –
66 | Cc1ccc2c(c1)C=CC(C#N)N2C(=O)c1ccccc1 (stereo not drawn) | -2.86% | –
67 | O=Nc1ccc(O)c2ncccc12 | -6.47% | –
68 | Cc1ccc(O)c(Nc2c3ccccc3nc3ccccc23)c1 | -3.08% [at 46.1 µM] | –
69 | CN(C)c1ccc(/C=N/NC(=O)c2ccccc2Cl)cc1 | 3.19% | –
70 | COc1ccc(N(C(=O)C(C)C)S(=O)(=O)c2cccs2)cc1 | 0.154% | –
71 | CO/N=C\CC(=O)Nc1ccc(Oc2ccccc2)cc1 | -4.61% | –
72 | CSc1nc2ccccc2cc1/C=C(\C#N)c1cccc(C)c1 | -0.793% | –
73 | Cc1ccc(-c2cc(C(=O)N/N=C/c3c[nH]c4ccccc34)[nH]n2)cc1 | -6.62% | –
74 | Cc1ccc(-c2nc(C=Nc3ccc(O)cc3)c(O)o2)cc1 | -1.38% [at 46.1 µM] | –
75 | O=C(Cc1nc2ccccc2[nH]c1=O)c1ccc(Cl)cc1 | – | 20.6 µM (active)
76 | CC(=O)c1ccc2cccc3c2c1N=CN3C | – | 15.8 µM (active)
77 | COCCN1C(=O)/C(=C/c2ccc(N3CCCC3)cc2)SC1=S | – | 4.61 µM (active)
78 | Cc1cc(C)c(N2C(=O)CC(Sc3ccccc3N)C2=O)c(C)c1 (stereo not drawn) | 2.27% | –

Row | SMILES | activity, negative = fluorescence increase | Potency
79 | CCCCOc1ccc(-c2cc(C(F)(F)F)c(C#N)c(SCC(=O)O)n2)cc1 | – | 18.4 µM (active)
80 | COc1ccc(-c2cc3ccccc3oc2=O)cc1NC(=S)NC(=O)c1ccc2c(c1)OCCO2 | -29.6% [at 46.1 µM] | –
81 | Cc1sc2ncnc(N=Nc3c(O)[nH]c4ccccc34)c2c1C | – | 16.4 µM (active)
82 | Cc1ccc(Nc2nc(Cl)c(C=O)s2)cc1Cl | – | 16.4 µM (active)
83 | O=C(c1[nH]c(C(F)(F)F)nc1-c1ccccc1)N1CCN(c2cccc(C(F)(F)F)n2)CC1 | -6.94% | –
84 | Cc1cccc(-n2c(N)c(-c3nc4ccccc4n3C)c3nc4ccccc4nc32)c1 | -4.05% [at 46.1 µM] | –
85 | CC(=O)Oc1ccc(N2C(=O)c3cccc4c([N+](=O)[O-])ccc(c34)C2=O)cc1 | – | 1.46 µM (active)
86 | N#CCc1ccc(NC(=O)/C=C/c2ccc([N+](=O)[O-])o2)cc1 | – | 8.2 µM (active)
87 | N#CC1=C(N)Oc2cc(N)ccc2C1c1cccc(F)c1 (stereo not drawn) | 3.56% | –
88 | O=C(/C=C/c1cccs1)NCc1ccc2c(c1)OCO2 | 3.17% [at 46.1 µM] | –
89 | CC(/C=N/NC(=O)c1cc(-c2ccccc2)nc2ccccc12)=C\c1ccco1 | -8.64% | –
90 | NNC(=O)c1oc2nc(-c3ccccc3)cc(-c3ccco3)c2c1N | – | 20.6 µM (active)
91 | CCOc1ccc(N/C=C/C(=O)c2cc(OC)c(OC)c(OC)c2)cc1 | -4.87% | –
92 | COc1ccc(NS(=O)(=O)c2cc(NC(=O)c3ccc(=O)[nH]c3)ccc2N2CCCC2)cc1 | -9.79% | –
93 | Cc1ccccc1NC(=O)CSC1=C(C#N)C(c2ccsc2)CC(=O)N1 (stereo not drawn) | -3.24% | –
94 | COC(=O)C1C2CC3c4[nH]c5cc(OC)ccc5c4CCN3CC2CC(OC2CCCCO2)C1OC (stereo not drawn) | – | 20.6 µM (active)
95 | COc1ccc(-n2c(O)c(/C=N/NS(=O)(=O)c3cc(C)ccc3C)c3ccccc3c2=O)cc1OC | – | 16.4 µM (active)
96 | CCOc1cc(C(=O)NN=C2CCCC2)cc(OCC)c1OCC | -3.08% | –
97 | CCOc1ccc(-c2cc(C(F)(F)F)c(C#N)c(SCC(=O)Nc3ccccc3)n2)cc1 | – | 18.4 µM (active)
98 | CC(CC(=O)Nc1ccc2c(c1)c(=O)n(C)n2-c1ccccc1)c1ccccc1 (stereo not drawn) | -10.9% | –
99 | O=C(Nc1ccc2c(c1)OCCO2)C(=O)c1c[nH]c2ccccc12 | -5.27% | –
100 | COC(=O)c1ccc(NC(=O)CC2Nc3cc(C)c(C)cc3NC2=O)cc1 (stereo not drawn) | – | 23.1 µM (active)
101 | CCCCN1C(=O)c2cccc3cc(O)cc(c23)C1=O | – | 16.4 µM (active)
102 | CN(C)C=Nc1c(Br)cc(Br)c2nonc12 | – | 9.2 µM (active)
103 | Cn1cccc1/C=C1\SC(=Nc2cccc(O)c2)NC1=O | -6.02% | –
